Source: PubChem BioAssay
Pf growth 96h = P. falciparum growth inhibition at 96 hour, primary screen for plastid delayed-death inhibitors; P. falciparum luciferase reporter growth, 96 h; Potency, µM (doses to about 28.7 µM), inactives show at the highest dose activity change, negative = inhibition, usual class: inhibitors; hit rate 6.9% among 320,000; note: % is set by controls: 0 for no effect and ±100 for the full control effect
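Compounds incubated with erythrocytes infected by luciferase-expressing P. falciparum (2% hematocrit, 0.05% parasitemia final) for 96 hours, 37 C in 5% CO2. Growth inhibition scored as decreased luciferase luminescence.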
NS1 function inh = inhibitors of influenza NS1 protein function; AID 2326; Potency, µM (doses to about 46.1 µM), without a hit: at the top dose activity, positive = more growth; hit rate 0.4% among 270,000; calls by dose curve; note: actives are rising curves; nearly all actives have a fitted effect of over 50% in size
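Growth recovery, yeast-based: influenza A NS1 expressed in S. cerevisiae causes slow growth, and suppressors are detected by OD600. The parent strain without NS1 is used as positive control.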
SARS PLpro yeast = inhibitors of SARS-CoV papain-like protease in yeast; S. cerevisiae expressing SARS-CoV PLpro, growth rescue; Potency, µM (doses to about 32.9 µM), inactives show top-dose activity, positive = growth rescue, usual class: activators; hit rate 0.19% among 330,000; AID 485353; calls by dose curve; note: 0% is about no effect; nearly all actives have a fitted effect of over 55% in size
HCV inh = HCV inhibition; Potency, µM (doses to about 41.8 µM), inactives show at the top dose activity change, negative = inhibition, hits mostly inhibitors; AID 651820; Huh7.5.1 HCVcc-Cre infection, luciferase reporter, 44 h; hit rate 3.4% among 340,000; note: % is set by controls: 0 for no effect and ±100 for the full control effect
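Seed cells (1,000/well) for 4 h; treat with compound and infect with HCVcc-Cre, moi about 0.5. Incubate 44 h, then detect luciferase activity.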
AMA1 RON2 block = AMA1-RON2 (P. falciparum) interaction inhibition | AlphaScreen AMA1-biotinylated RON2 peptide binding | Potency, µM (series often up to 58.2 µM), inactives show at the top dose activity change, negative = inhibition, hits mostly inhibitors | AID 720542 | hit rate 0.2% among 360,000;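 note: 0% = vehicle wells and -100% = peptide control; nearly all actives have a fitted effect of over 45% in size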
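AMA1 (3D7) with his tag at 25 nM final met compounds first, then biotinylated RON2 peptide at 25 nM; detection used donor plus acceptor beads, 10 µg/mL apiece, read by AlphaScreen after 30 min at room temperature.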
Pf growth 48h = inhibits P. falciparum growth in the first generation, 48 h. hit rate 5.9% among 310,000. P. falciparum luciferase growth in erythrocytes, 48 h. AID 504832. Potency, µM (titrated, usually from 28.7 µM), inactives show at the highest dose activity change, negative = inhibition, usual class: inhibitors; note: % is set by controls: 0 for no effect and ±100 for the full control effect
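In quantitative HTS format, infected erythrocytes bearing luciferase-reporter parasites were treated for a single generation at 37 C. Luminescence after adding detection reagent served as the growth measure.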
The depositor's hits bear a star; [ ] = remark or other dose. Shown are actives, neighbours in structure and some others; about 12% of the full set was active somewhere. Unless noted, calls come from the whole dose curve; as a rule, active = well fitted curve in the direction sought with a large enough effect; inconclusive = small, poorly fitted or top-dose-only effect, or another doubt; inactive = no such curve, though single readings can be large; an effect the other way counts as inactive or inconclusive. Potency is the fitted concentration of half-maximal effect.

What do the screens show for `O=C(OC(C(=O)Nc1cccc(C(F)(F)F)c1)c1ccccc1)C1CCCCC1` (stereo unspecified)?
Pf growth 96h: 6.57µM*; NS1 function inh: -10.9%; SARS PLpro yeast: -27.3%; HCV inh: -6.6%; AMA1 RON2 block: 27.7%; Pf growth 48h: inconclusive

Results for Cc1ccccc1C(=O)NCCCNC(=O)c1ccccc1C ?
HCV inh: 18.2%; AMA1 RON2 block: -13.6%

How did FC(F)(F)c1ccc(CN2C[C@@H]3C(c4ccc(Cl)nc4)C4(c5ccccc5)CC3(C4)[C@H]2c2ccccc2)cc1 (stereo partly specified) do in these assays?
Pf growth 96h: inconclusive; NS1 function inh: 12.9%; SARS PLpro yeast: -2.4%; HCV inh: -6.1%; AMA1 RON2 block: -2.3%; Pf growth 48h: 11.7µM*

What do the screens show for `CCOc1ccc(NC2OC(CO)C(O)C(O)C2O)c([N+](=O)[O-])c1` (stereo unspecified)?
Pf growth 96h: 5.2%; SARS PLpro yeast: 3.6%; HCV inh: 5.3%; AMA1 RON2 block: -2.2%; Pf growth 48h: 6.5%

How did O=C1[C@@H](Oc2ccccc2)[C@@H](c2cccnc2)N1c1ccccc1 do in these assays?
SARS PLpro yeast: 8.1%; HCV inh: 35.5µM*; AMA1 RON2 block: -12.5%

What do the screens show for `O=C(COc1ccc2ccc(=O)oc2c1)N1CCN(C(=O)C2COc3ccccc3O2)CC1` (stereo unspecified)?
Pf growth 96h: inconclusive; NS1 function inh: 3.4%; SARS PLpro yeast: 3.7%; HCV inh: inconclusive; AMA1 RON2 block: -3.5%; Pf growth 48h: inconclusive

What do the screens show for `CC(=O)Nc1cccc(-c2nn[nH]n2)c1`?
Pf growth 96h: 10.9%; NS1 function inh: 10.3%; SARS PLpro yeast: 1.2%; HCV inh: -12.8%; AMA1 RON2 block: -18.5%; Pf growth 48h: -3.0%

Results for C/C(=N\N1CCCCCC1)c1c(O)n(-c2ccc(C)cc2)c(=O)[nH]c1=O ?
Pf growth 96h: 11.7µM*; NS1 function inh: -0.6%; SARS PLpro yeast: 2.1%; HCV inh: 7.4%; AMA1 RON2 block: -15.8%; Pf growth 48h: inconclusive

Results for Fc1ccccc1Cn1nnc(-c2ccc3c(c2)OCO3)n1 ?
Pf growth 96h: 289.5%; NS1 function inh: -83.7%; SARS PLpro yeast: -8.2%; HCV inh: -28.0%; AMA1 RON2 block: 28.5%

How did COc1ccc(C(=O)NCC(c2ccco2)N2CCCCC2)cc1S(=O)(=O)Nc1ccc(C)cc1 (stereo unspecified) do in these assays?
HCV inh: inconclusive; AMA1 RON2 block: -3.9%

What do the screens show for `CCCc1cc(=O)oc2cc(OC(C)C(=O)NCc3ccccn3)c(Cl)cc12` (stereo unspecified)?
Pf growth 96h: 10.4µM*; NS1 function inh: -10.0%; SARS PLpro yeast: -2.8%; HCV inh: -9.4%; AMA1 RON2 block: 13.1%; Pf growth 48h: -7.8%

How did COc1ccc(C=O)c2[nH]c3c(Cl)ncnc3c12 do in these assays?
Pf growth 96h: inconclusive; NS1 function inh: 1.4%; SARS PLpro yeast: 10.3%; HCV inh: -15.8%; AMA1 RON2 block: -7.8%; Pf growth 48h: inconclusive

How did O=C1CCC(=O)N1CO do in these assays?
Pf growth 96h: 94.1%; Pf growth 48h: 59.2%

How did CCOc1cc(/C=C/c2ccc3cccc([N+](=O)[O-])c3n2)cc(Cl)c1O do in these assays?
Pf growth 96h: inconclusive; NS1 function inh: 6.6%; SARS PLpro yeast: 2.8%; HCV inh: inconclusive; AMA1 RON2 block: -22.7%; Pf growth 48h: 9.28µM*

What do the screens show for `CCCS(=O)(=O)c1nc(S(=O)(=O)c2ccc(C)cc2)c(N2CCCCC2)s1`?
AMA1 RON2 block: -5.9%

How did CCc1cc(C(=O)c2ccc(OC)cc2)c(NC(=O)CN2CCCC2)s1 do in these assays?
Pf growth 96h: inconclusive; NS1 function inh: -0.5%; SARS PLpro yeast: -2.1%; HCV inh: -27.4%; AMA1 RON2 block: 1.9%; Pf growth 48h: inconclusive

What do the screens show for `COc1ccc(S(=O)(=O)N2CCN(CC(=O)N3CCc4ccccc4C3)CC2)cc1OC`?
Pf growth 96h: 9.28µM*; SARS PLpro yeast: 2.4%; HCV inh: inconclusive; AMA1 RON2 block: -1.5%; Pf growth 48h: inconclusive

What do the screens show for `O=C(CC12CC3CC(CC(C3)C1)C2)N/N=C/c1ccc([N+](=O)[O-])o1`?
Pf growth 96h: 71.1%; NS1 function inh: 4.9%; SARS PLpro yeast: 15.6%; HCV inh: inconclusive; AMA1 RON2 block: 38.5%; Pf growth 48h: 5.22µM*

Results for COc1ccc(-n2c(C)cc(C(=O)COC(=O)c3ccc(O)cc3O)c2C)cc1 ?
Pf growth 96h: 11.7µM*; SARS PLpro yeast: -11.5%; HCV inh: 10µM*; AMA1 RON2 block: -1.6%; Pf growth 48h: 7.38µM*

How did COC(=O)c1sc2nc(N3CCCCC3)c3c(c2c1N)CCCC3 do in these assays?
Pf growth 96h: inconclusive; NS1 function inh: 3.8%; SARS PLpro yeast: 10.2%; HCV inh: 12.6µM*; AMA1 RON2 block: 32.7%

How did Cn1c(=O)n(CC(=O)N2CCC3(CC2)OCCO3)c(=O)c2ccccc21 do in these assays?
Pf growth 96h: 1.65µM*; NS1 function inh: 3.4%; SARS PLpro yeast: 0.7%; HCV inh: -6.0%; AMA1 RON2 block: -5.4%; Pf growth 48h: 43.1%

How did COc1ccc(-[n+]2c(C)cc(/C=C3\Sc4ccccc4N3C)cc2C)cc1 do in these assays?
Pf growth 96h: inconclusive; SARS PLpro yeast: -4.4%; HCV inh: 1.12µM*; AMA1 RON2 block: -4.8%; Pf growth 48h: 0.738µM*

How did Cc1ccc(NC(=O)C2CCN(S(=O)(=O)c3ccc4c(c3)NC(=O)C(C)S4)CC2)c(Cl)c1 (stereo unspecified) do in these assays?
Pf growth 96h: inconclusive; NS1 function inh: -11.3%; SARS PLpro yeast: -0.8%; HCV inh: 11.2µM*; AMA1 RON2 block: 1.6%; Pf growth 48h: 10.4µM*

How did COc1ccc(Br)c(C=O)c1OS(=O)(=O)c1ccc(C)cc1 do in these assays?
AMA1 RON2 block: 12.4%

Results for CCOC(=O)C1=C(O)C(=O)N(Cc2cccnc2)C1c1ccc(OC)cc1 (stereo unspecified) ?
Pf growth 96h: -52.9%[5.75 µM]; NS1 function inh: 4.7%; SARS PLpro yeast: -0.1%; HCV inh: 7.0%; AMA1 RON2 block: -8.3%; Pf growth 48h: 21.4%

Results for O=C(CCn1nnc2ccccc21)OCC(=O)c1ccc(F)cc1 ?
Pf growth 96h: -1.8%; NS1 function inh: -10.7%; SARS PLpro yeast: -0.4%; HCV inh: 14.3%; AMA1 RON2 block: -4.5%; Pf growth 48h: 35.6%

What do the screens show for `COc1cccc(C(=O)Nc2nnc(-c3ccc(OC)cc3OC)s2)c1`?
Pf growth 96h: 15.6%; NS1 function inh: 5.1%; SARS PLpro yeast: -2.2%; HCV inh: 10µM*; AMA1 RON2 block: 16.8%; Pf growth 48h: 11.8%
